Screening results (PubChem)
IMPase Li cell – qHTS Assay for Identifying the Cell-Membrane Permeable IMPase Inhibitors: Potentiation with Lithium; 210,000 compounds, 0.35% hits; Potency, µM (titrated, usually from 59.4 µM), for the others: top-dose activity, negative = IMPase inhibition, most hits filed as inhibitors; CHO-M1 cells, IP1 TR-FRET (IP-One), carbachol + lithium; active means well fitted inhibition curve with a large enough effect; inconclusive means small, poorly fitted or top-dose-only effect; inactive means no such curve, though single readings can be large or run the other way;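 further: IP1 builds up when IMPase is blocked and the TR-FRET signal falls; potency means the concentration at half of the fitted maximal effect; plate controls were basal vehicle for no effect and high inhibitor control for full effect; nearly all actives have a fitted effect of over 50% in size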
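Steps: plate 2000 CHO-M1 cells per well and culture 16–30 h; add compound and lithium; incubate 30 min, 37C; add d2-IP1 tracer and Eu cryptate anti-IP1 antibody in lysis buffer; read after 10 min at room temperature.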
ALDH1A1 inh – qHTS Assay for Inhibitors of Aldehyde Dehydrogenase 1 (ALDH1A1); 220,000 compounds, 7.3% hits; Purified ALDH1A1, NADH fluorescence, propionaldehyde substrate; AID 1030, 2008; Potency, µM (titrated, usually from 75.3 µM), inactives show at the top dose activity, negative = inhibition, most hits filed as inhibitors;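 further: potency means the concentration at half of the fitted maximal effect; plate controls were no enzyme wells and a reference inhibitor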
PNC inhibitor – High Content Assay for Compounds that inhibit the Assembly of the Perinucleolar Compartment | PC3M PTB-GFP, PNC prevalence imaging, 16 h; hits give low values | activity change (PNC), negative = inhibition, % at 10 µM | 140,000 compounds, 3.1% hits;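 active means readout at or below -70, meaning at least 70% loss of cells showing the perinucleolar compartment, a nuclear body marking cancer cells; inconclusive means readout between -30 and a set limit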;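 further: plate controls were DMSO wells for no effect and camptothecin positive control wells for full effect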
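Read-out is percentage of cells bearing a perinucleolar compartment, from automated 20x imaging of fixed, Hoechst-stained PC3M PTB-GFP cells. Cells were seeded 4 h, then exposed 16 h to compound (23 nl of library stock) in duplicate plates.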
HPGD inh – qHTS Assay for Inhibitors of HPGD (15-Hydroxyprostaglandin Dehydrogenase) | 15-hydroxyprostaglandin dehydrogenase [NAD(+)] (Homo sapiens), P15428 | purified HPGD, NADH fluorescence kinetic, PGE2 substrate | Potency, µM, for the others: at the top dose activity change, negative = inhibition, hits mostly inhibitors | 150,000 compounds, 4.3% hits | AID 894, 2007; further: potency means the concentration at half of the fitted maximal effect
Target sequence (P15428 whole entry, looked up): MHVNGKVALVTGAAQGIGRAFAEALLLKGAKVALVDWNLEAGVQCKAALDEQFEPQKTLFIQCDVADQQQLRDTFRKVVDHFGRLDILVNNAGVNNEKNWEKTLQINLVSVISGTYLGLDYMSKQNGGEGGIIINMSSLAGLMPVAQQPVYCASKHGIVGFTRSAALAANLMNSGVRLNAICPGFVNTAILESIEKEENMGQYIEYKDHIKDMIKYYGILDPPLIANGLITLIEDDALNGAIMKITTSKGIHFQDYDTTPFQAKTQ
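NADH formation kinetics: reaction with 30 uM PGE2 and 1 mM NAD+ (final), 20 nM enzyme, Tris-HCl pH 8 with Tween 20, after 15 min compound preincubation at room temperature. Fluorescence change, last versus first of five reads.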
IMPase inh – qHTS Assay for Identifying the Cell-Membrane Permeable IMPase Inhibitors | Inositol monophosphatase 1 (Rattus norvegicus), P97697 | CHO-M1 cells, IP1 accumulation, HTRF TR-FRET ratio | inhibition (IP1 accumulation), % at 46.1 µM | 120,000 tested, under 10 active | AID 901, 2007; active means well fitted curve in the direction sought with a large enough effect in the signal ratio, not every such curve was filed as active; inconclusive means small, poorly fitted or top-dose-only effect, or a change in a side signal; inactive means no such curve, though single readings can be large or run the other way; the % refers to the signal ratio;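 further: cells stimulated with carbachol in lithium chloride buffer; plate controls were DMSO basal wells for no effect and reference inhibitor wells for full effect; higher means more IMPase inhibition seen as more IP1 and lower FRET ratio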
Target sequence (P97697 whole entry, looked up): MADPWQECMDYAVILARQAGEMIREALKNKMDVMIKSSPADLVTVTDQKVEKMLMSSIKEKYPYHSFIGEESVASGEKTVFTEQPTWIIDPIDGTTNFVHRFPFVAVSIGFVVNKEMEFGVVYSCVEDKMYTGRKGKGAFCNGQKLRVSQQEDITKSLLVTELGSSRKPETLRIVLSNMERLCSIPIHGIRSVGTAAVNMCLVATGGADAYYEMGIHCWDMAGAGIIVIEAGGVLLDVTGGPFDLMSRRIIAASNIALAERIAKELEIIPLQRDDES
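CHO-M1, 2000 cells/well, cultured 16–30 h; cpd up to 46 uM; carbachol (50 uM solution, stimulation buffer w/ 50 mM LiCl, pH 7.4), 30 min 37C; IP-One TR-FRET, 10 min RT; Ex 320/Em 665, 620; Hill-fit AC50.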
The depositor's hits bear a star; ? = inconclusive; nt = no result given; [ ] = remark or other dose. This is a sample that favours compounds with a hit; in the whole collection about 11% have one here. Unless noted, the call rests on the fitted dose curve; in most records, active means well fitted inhibition curve with a large enough effect (not every such curve was filed as active); inconclusive means small, poorly fitted or top-dose-only effect, or another doubt; inactive means no such curve, though single readings can be large or run the other way. Unless noted, on the % scale 0 is the no-effect control and ±100 the full control effect.

SMILES	IMPase Li cell	ALDH1A1 inh	PNC inhibitor	HPGD inh	IMPase inh
Nc1ccc(-c2nc3cc(N)ccc3s2)cc1	-17.0%	?	nt	nt	nt
CC1(C)Cc2ccccc2-c2n[nH]c(=S)n21	?	12.6µM*	37.3	-21.6%	-22.5
Cc1cc(C)c(C#N)c(SCc2nnc(-c3ccccc3)o2)n1	22.7%	1.0%	0.6	3.98µM*	nt
CCOC(=O)c1ccc(NC(=O)CSC2=NC(=O)C(CC)C(=O)N2)cc1 (configuration not stated)	11.1%	-4.4%	-7.6	-13.6%	-3.5
CCN(CC)c1ccc(/C=C(\C#N)C(=O)NCc2ccco2)cc1	28.4%	31.6µM*	-4.9	-13.7%	7.4
CCOC(=O)C1CCN(C(=O)N(CC)CC)CC1	0.7%	6.2%	nt	nt	nt
CCOc1cc(C(=O)Nc2ccc3oc(-c4ccc(CC)cc4)nc3c2)cc(OCC)c1OCC	nt	nt	nt	nt	-5.6
CCOC(=O)c1ccc(NC(=O)CC2C(=O)OCCN2CC)cc1 (configuration not stated)	9.6%	1.41µM*	nt	nt	nt
O=C1C(Cl)=C(Nc2ccccc2O)C(=O)N1CCc1ccccc1	18.0%	3.98µM*	?	11.2µM*	nt
Cn1c(Cn2nnc3ccccc32)nnc1SCC(=O)Nc1nccs1	0.3%	1.9%	17.1	-14.6%	nt
COc1ccc(N(CC(=O)NCc2ccccc2C)S(=O)(=O)c2ccccc2[N+](=O)[O-])c(OC)c1	15.2%	12.8%	nt	nt	nt
O=c1oc(Nc2ccccc2F)nc2ccccc12	nt	20µM*	-9.7	nt	-6.1
O=C(O)COc1ccc(/C=N/NC(=O)Cc2ccc(Cl)cc2)cc1	nt	0.5%	nt	nt	nt
Cc1ccc(S(=O)(=O)NCCOc2nc(N(C)C)nc(N3CCOCC3)n2)cc1	22.7%[38.3 µM]	12.8%	-92.7*	-8.4%	3.3
COC(=O)[C@]1(C)CCC(c2ccc(C)cc2)=C(CC(=O)O)C1	4.5%	-4.8%[13.5 µM]	nt	-6.7%	nt
COC(=O)c1cc(=O)nc2scc(C)n12	-23.1%	22.4µM*	26.1	-6.9%	nt
Cc1cc(-c2ccccc2)c(C#N)c(SCC(N)=O)n1	-28.6%[38.3 µM]	12.6µM*	12.6	-13.0%	-0.4
COc1cc(NC(=O)c2ccc3c(=O)n(Cc4ccco4)c(=S)[nH]c3c2)cc(OC)c1OC	4.5%[38.3 µM]	1.26µM*	-15.1	-11.2%	2.8
N#CC1=C(SCC(=O)Nc2cccc3cccnc23)NC(=O)C(C#N)C12CCCCC2 (configuration not stated)	10.6%[38.3 µM]	8.91µM*	20.2	-12.8%	13.3
O=C(NCCN1CCc2ccccc2C1)C1CCN(S(=O)(=O)N2CCCCC2)CC1	-7.1%[38.3 µM]	17.8µM*	4.9	-7.6%	-0.1
COc1ccc(/C=C/c2cc(OC)c(OC)cc2CC[N+](C)(C)C)cc1	14.4%	-8.5%	nt	?	nt
Cc1cc(C)c2[nH]c(=O)c(CN(Cc3nnnn3C3CCCC3)C3CCCCC3)cc2c1	12.6%[38.3 µM]	17.8µM*	6.3	-8.2%	9.0
Cc1ccc(S(=O)(=O)CCC(=O)c2ccc(O)cc2O)cc1	13.1%[38.3 µM]	0.282µM*	-9.0	-21.6%	-2.2
Cc1cn(C(=O)c2ccccc2)c(=S)n1-c1ccc(Cl)cc1	8.6%	-3.6%	-100.0*	?	-1.0
COC(=O)c1cc(CSc2nnc(-c3ccccc3)c(-c3ccccc3)n2)oc1C	37.1%[38.3 µM]	15.8µM*	5.2	?	11.1
SMILES	IMPase Li cell	ALDH1A1 inh	PNC inhibitor	HPGD inh	IMPase inh
COc1cccc(NC(=O)CSc2nc3ccccc3cc2Cc2ccccc2)c1	3.5%[38.3 µM]	5.6%	34.3	-14.7%	11.8
CC(/C=N\NC(=O)CN1CCN(Cc2ccccc2)CC1)=C\c1ccco1	7.3%	?	9.3	-16.3%	6.0
Cc1nc2scc(-c3cccs3)c2c(=O)n1CC(=O)O	5.2%[38.3 µM]	2.9%	-80.1*	-29.8%	-23.1
Cc1cc2cc(CNS(=O)(=O)c3ccc4ccccc4c3)ccc2n1C	-5.5%[38.3 µM]	14.1µM*	-101.8*	-15.7%	-15.0
O=C(O)c1ccc(-c2ncc[nH]2)cc1	-3.0%	?	nt	nt	nt
COC(=O)c1cc(NC(=O)C2CCCN(S(=O)(=O)c3c(C)n[nH]c3C)C2)cc(C(=O)OC)c1 (configuration not stated)	-4.0%	-2.8%	nt	nt	nt
CCOC(=O)c1c(NC(=S)Nc2ccc(OC)cc2)sc2c1CCC2	6.8%	?	-5.7	-21.1%	5.5
CC(c1ccco1)N(C(=O)c1ccccc1NS(=O)(=O)c1cccc([N+](=O)[O-])c1)c1ccccn1 (configuration not stated)	9.9%	?	-102.3*	-1.4%	nt
O=C(Nc1ccc(Oc2ccccc2)cc1)C1CCN(c2c3c(nc4ncnn24)CCC3)CC1	32.1%[38.3 µM]	?	67.1	-15.3%	17.3
CC(C)CNS(=O)(=O)c1ccc(OCC(=O)Nc2ccc(F)cc2F)cc1	2.0%	0.3%	-82.7*	-8.3%	-12.4
O=C1CCCC2CCCCN12 (configuration not stated)	-4.4%	0.3%[186 µM]	nt	0.2%	nt
CCCC(C(=O)OCC)P(=O)(c1ccccc1)c1ccccc1 (configuration not stated)	12.5%[38.3 µM]	12.4%	5.3	-2.1%	-0.1
COc1ccccc1NC(=S)c1ccccc1	-1.6%	28.2µM*	-26.7	22.4µM*	nt
CCCc1nc(SCC(=O)c2ccc(F)cc2)c2ccccc2n1	5.6%	17.8µM*	nt	nt	nt
O=[N+]([O-])c1ccc(Cl)c(CN2CCC(O)CC2)c1	0.0%	?	-123.8*	-10.1%	nt
O=C1CN2NC(=S)N(c3ccccc3)C2=CN1c1ccc(Cl)cc1	-3.3%	8.3%	nt	nt	nt
Cc1sc(NC(=O)c2ccco2)nc1-c1ccccc1	-2.0%	-5.4%	?	14.1µM*	4.0
Cc1nc(NC(=O)c2ccc([N+](=O)[O-])cc2Cl)sc1C(=O)N(C)C	5.6%	12.6µM*	35.9	14.1µM*	nt
CN(C)c1ncc2nc(-c3ccc(F)cc3)c(=O)n(CCC#N)c2n1	-15.8%	?	nt	?	nt
CC(=O)O[C@]1(C(C)=O)CC[C@H]2[C@@H]3C=C(Cl)C4=CC(=O)[C@@H]5C[C@@H]5[C@]4(C)[C@H]3CC[C@@]21C	-3.4%	15.9%	nt	-6.0%	nt
Cc1cc(Cl)c(S(=O)(=O)NCc2ccncc2)cc1OCC(N)=O	29.7%[38.3 µM]	?	-12.9	-4.5%	1.7
O=[N+]([O-])c1cc(S(=O)(=O)NCCN2CCOCC2)ccc1Sc1nnnn1-c1ccccc1	17.8%	14.1µM*	-15.2	-8.4%	nt
COc1ccc(C(=O)c2cnc3ccccc3c2-c2ccccc2)cc1	16.6%[38.3 µM]	1.41µM*	72.3	?	9.8
CCCCCC(=O)Nc1nc(C)c(-c2csc(Nc3ccccc3OC)n2)s1	21.7%[38.3 µM]	?	?	?	2.6
Cc1nc(N)sc1-c1csc(NCc2ccccc2)n1	7.3%[38.3 µM]	2.24µM*	-21.1	17.8µM*	7.9
CCOC(=O)N(CC)OC(=O)Nc1ccc(Cl)cc1	15.5%[38.3 µM]	4.47µM*	-7.6	-8.4%	5.1
